From PubChem BioAssay (Tox21)
Records with an inconclusive call do not appear. The source made the active and inactive calls. Unless noted, the call rests on the fitted dose curve; in most records, active means well fitted curve in the direction sought with a large enough effect in the repeat runs; inconclusive means weak or mixed curves; inactive means no such curve, though single readings can be large; an effect the other way counts as inactive or inconclusive.

What was measured:
[1] = qHTS assay for small molecule agonists of the p53 signaling pathway (AID 651631; calls by dose curve; further: nearly all actives have a fitted effect of over 15% in size)
In short: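 Read-out is beta-lactamase FRET fluorescence measured 2 h after substrate addition at room temperature, in HCT-116 cells with a p53 response element-driven reporter exposed to compounds for 16 h at 37 °C.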

[2] = qHTS assay for small molecules that induce genotoxicity in human embryonic kidney cells expressing luciferase-tagged ATAD5 (AID 651632); further: nearly all actives have a fitted effect of over 15% in size
In short: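 Increased luciferase signal from ATAD5-tagged reporter cells indicates DNA-damage-driven ATAD5 induction. HEK293T cells are treated for 16 hr at 37C before detection with Amplite.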

[3] = qHTS assay for small molecule agonists of the p53 signaling pathway - cell viability (AID 651633; calls by dose curve;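 further: p53RE-bla HCT reporter cells with a stable beta-lactamase p53 reporter; series mostly up to about 83 µM; nearly all actives have a fitted effect of over 30% in size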)
In short: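 p53RE-bla cells, seeded at 4,000 per well and rested 5 h at 37 C/5% CO2, received compounds in DMSO for 16 h at 37 C. CellTiter-Glo was then added, and luminescence was read after 30 min at room temperature to gauge cytotoxicity.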

[4] = qHTS assay for small molecules that induce genotoxicity in human embryonic kidney cells expressing luciferase-tagged ATAD5 - cell viability (AID 651634; calls by dose curve; further: nearly all actives have a fitted effect of over 25% in size)
In short: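 Cytotoxicity counterscreen in HEK293T cells bearing an ATAD5-luciferase reporter: live-cell protease activity measured by CellTiter-Fluor fluorescence after 15.5 hr compound exposure.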

[5] = qHTS assay for small molecule disruptors of the mitochondrial membrane potential - cell viability (AID 720634; calls by dose curve;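 further: human HepG2 liver cancer cells; series mostly up to about 83 µM; nearly all actives have a fitted effect of over 20% in size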)
In short: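 After overnight attachment at 37 C, HepG2 cells received compound or DMSO vehicle for 1 hr. Viability is then taken from ATP-driven luminescence following a 30 min room-temperature CellTiter-Glo step.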

[6] = qHTS assay for small molecule disruptors of the mitochondrial membrane potential (AID 720635)
In short: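 HepG2 cells (2,000/well) attached overnight at 37C, then took compound for 1 hr at 37C, 5% CO2. Mito-MPS dye was added for 30 min; fluorescence was read at 490/535 nm (monomers) and 540/590 nm (aggregates).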

[7] = qHTS assay to test for compound auto fluorescence at 590 nm (red) in HepG2 cells (AID 720674)
In short: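 Rose Bengal sodium served as the red fluorophore standard. HepG2 monolayers (overnight attachment, MEM with 10% FBS) were exposed to test compounds for 1 hr at 37 C and read at Ex 540/Em 590 nm.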

[8] = qHTS assay to test for compound auto fluorescence at 535 nm (green) in HepG2 cells (AID 720675)
[9] = qHTS assay to test for compound auto fluorescence at 460 nm (blue) in HEK293 cells (AID 720678)
In short: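 Auto fluorescence in the blue band was quantified as triamterene equivalency. HEK293 cells were seeded at 2,000/well, dosed after a 4-5 hr attachment, and kept overnight at 37C before the 405/460 nm reading.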

[10] = qHTS assay to test for compound auto fluorescence at 590 nm (red) in HEK293 cells (AID 720679)
In short: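 Autofluorescence equivalency to Rose Bengal sodium, 540/590nm, in HEK293 cells exposed overnight to 23 nL compound per well.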
On the % scale 0 is the no-effect control and ±100 the full control effect.

CC1=C(C)C(=O)C(C(CCCCCC(=O)O)c2ccccc2)=C(C)C1=O (centres undefined)
inactive: Potency [1] | Potency [2] | Potency [3] | Potency [4] | Potency [5] | Potency [6] | outcome [7] | outcome [8] | Potency [9] | outcome [10]

CC(C)(C)N
inactive: Potency [1] | Potency [2] | Potency [3] | Potency [4] | Potency [5] | Potency [6] | outcome [7] | outcome [8] | Potency [9] | outcome [10]

CCCCOC(=O)C(C)Oc1ccc(Oc2ccc(C(F)(F)F)cn2)cc1 (centres undefined)
inactive: Potency [1] | Potency [2] | Potency [3] | Potency [4] | Potency [5] | Potency [6] | outcome [7] | Potency [9] | outcome [10]

CCc1ccc(C(=O)C(C)CN2CCCCC2)cc1 (centres undefined)
inactive: Potency [1] | Potency [2] | Potency [3] | Potency [4] | Potency [5] | Potency [6] | outcome [7] | Potency [9] | outcome [10]

CC1(C)C(=O)NC(=O)N1CO
inactive: Potency [1] | Potency [2] | Potency [3] | Potency [4] | Potency [5] | Potency [6] | outcome [7] | outcome [8] | Potency [9] | outcome [10]

COC(=O)C(C)(C)C
inactive: Potency [1] | Potency [2] | Potency [3] | Potency [4] | Potency [5] | Potency [6] | outcome [7] | outcome [8] | outcome [10]

C[C@H](CN1CCCC1)C(=O)c1ccc(C(F)(F)F)cc1
inactive: Potency [1] | Potency [2] | Potency [3] | Potency [4] | Potency [5] | Potency [6] | outcome [7] | outcome [8] | outcome [10]

C/C(=C(\CCO)SS/C(CCO)=C(\C)N(C=O)Cc1cnc(C)nc1N)N(C=O)Cc1cnc(C)nc1N
inactive: Potency [1] | Potency [2] | Potency [3] | Potency [4] | Potency [5] | Potency [6] | outcome [7] | outcome [8] | Potency [9] | outcome [10]

CCCCCCOC(=O)c1ccccc1
inactive: Potency [1] | Potency [2] | Potency [3] | Potency [4] | Potency [5] | Potency [6] | outcome [7] | outcome [8] | Potency [9] | outcome [10]

C=CC(C)(O)CC/C=C(/C)CCC=C(C)C (centres undefined)
inactive: Potency [1] | Potency [2] | Potency [3] | Potency [4] | Potency [5] | Potency [6] | outcome [7] | outcome [8] | Potency [9] | outcome [10]

CO[C@@H]1[C@@H](O[C@@H]2O[C@H](C)[C@@H](O[C@H]3C[C@@](C)(O)[C@@H](O)[C@H](C)O3)[C@H](N(C)C)[C@H]2O)[C@@H](CC=O)C[C@@H](C)[C@@H](O[C@@H]2CC[C@H](N(C)C)[C@@H](C)O2)/C=C/C=C/C[C@@H](C)OC(=O)C[C@H]1OC(C)=O
inactive: Potency [1] | Potency [2] | Potency [3] | Potency [4] | Potency [5] | Potency [6] | outcome [7] | outcome [8] | Potency [9] | outcome [10]

CCc1c(C)[nH]c2c1C(=O)C(CN1CCOCC1)CC2 (centres undefined)
inactive: Potency [1] | Potency [2] | Potency [3] | Potency [4] | Potency [5] | Potency [6] | fluorescence, relative to Rose Bengal [7] 0.262% [at 18.6 µM] | fluorescence, % of triamterene [9] 0.0227% [at 18.6 µM] | fluorescence, % of fluorescent control [10] 0.192% [at 18.6 µM]

C/C(=C\C(C)CC(C)CC(C)C)C1CC(=O)OC1=O (centres undefined)
inactive: Potency [1] | Potency [2] | Potency [3] | Potency [4] | Potency [5] | Potency [6] | outcome [7] | outcome [8] | Potency [9] | outcome [10]

O=[N+]([O-])c1ccccc1CCO
inactive: Potency [1] | Potency [2] | Potency [3] | Potency [4] | Potency [6] | outcome [7] | outcome [8] | Potency [9] | outcome [10]

Clc1cc(Cl)c2c(c1)N=C1CCCCCN1C2
inactive: Potency [1] | Potency [2] | Potency [3] | Potency [4] | Potency [5] | outcome [7] | Potency [9] | outcome [10]

O=C(O)c1ccccc1[N+](=O)[O-]
inactive: Potency [1] | Potency [2] | Potency [3] | Potency [4] | Potency [5] | outcome [7] | outcome [8] | outcome [10]

CC(C)C/C=C(\C=O)c1ccccc1
inactive: Potency [1] | Potency [2] | Potency [3] | Potency [4] | Potency [5] | outcome [7] | outcome [8] | Potency [9] | outcome [10]

O=C(O)c1ccncc1
inactive: Potency [1] | Potency [2] | Potency [3] | Potency [4] | Potency [5] | outcome [7] | outcome [8] | Potency [9] | outcome [10]

OCC(O)c1ccccc1 (centres undefined)
inactive: Potency [1] | Potency [2] | Potency [3] | Potency [4] | Potency [5] | outcome [7] | outcome [8] | Potency [9] | outcome [10]

Cc1ccccc1CCO
inactive: Potency [1] | Potency [2] | Potency [3] | Potency [4] | Potency [5] | outcome [7] | outcome [8] | Potency [9] | outcome [10]

CC(C)Cc1nccs1
inactive: Potency [1] | Potency [2] | Potency [3] | Potency [4] | Potency [5] | outcome [7] | outcome [8] | Potency [9] | outcome [10]

COC(=O)/C=C/C(C)=C\C=C\C(C)=C\C=C\C=C(C)\C=C\C=C(C)\C=C\C(=O)O
inactive: Potency [1] | Potency [2] | Potency [3] | Potency [4] | Potency [5] | outcome [7] | outcome [8] | Potency [9] | outcome [10]

CCOc1ccc(NC(C)=O)cc1N
inactive: Potency [1] | Potency [2] | Potency [3] | Potency [4] | Potency [5] | outcome [7] | outcome [8] | Potency [9] | outcome [10]

C/C=C1\[C@H]2C=C(C)C[C@]1(N)c1ccc(=O)[nH]c1C2
inactive: Potency [1] | Potency [2] | Potency [3] | Potency [4] | Potency [5] | outcome [7] | outcome [8] | Potency [9] | outcome [10]

COc1cc(CNC(=O)CCCC/C=C/C(C)C)ccc1O
inactive: Potency [1] | Potency [2] | Potency [3] | Potency [4] | Potency [5] | outcome [7] | outcome [10]
